Reference: the OligoGym collection

The sequences below were run against STARD3 (assay: pooled miR-30 sensor sort-seq; sequence = guide strand). Settings: shRNA.

**Q.** For TTCAGGATAAACGTCTTGCCGT, which sensor-assay potency score (higher = more potent) is on record?
**A.** The sensor-assay potency score (higher = more potent) was -0.566.

**Q.** Which sensor-assay potency score (higher = more potent) does the source give for TTGTTCCACAGCACCATCCTCT here?
**A.** The sensor-assay potency score (higher = more potent) was -0.73.

**Q.** TGTCTTGTTCCACAGCACCATC was tested. Which sensor-assay potency score (higher = more potent) did it give?
**A.** The sensor-assay potency score (higher = more potent) was -1.77.

**Q.** With TTATTCTTCTCAAACTTCCAGT as the sequence, how does the sensor-assay potency score (higher = more potent) read?
**A.** Its sensor-assay potency score (higher = more potent) is -0.167.

The sequences below were run against STAT5B in the same assay as above. Settings: shRNA.

**Q.** TTCTCAATGATGAACGTGCTGG was tested. Which sensor-assay potency score (higher = more potent) did it give?
**A.** The sensor-assay potency score (higher = more potent) was -0.64.

**Q.** With TAACTCATTCTCTGTGTCCTGC as the sequence, how does the sensor-assay potency score (higher = more potent) read?
**A.** The sensor-assay potency score (higher = more potent) was 0.72.

**Q.** TTGTTCAAGATCTCGCCACTGT was tested. Which sensor-assay potency score (higher = more potent) did it give?
**A.** Its sensor-assay potency score (higher = more potent) is 0.132.

**Q.** With TTGGCTTCTCGGACCAACCTCT as the sequence, how does the sensor-assay potency score (higher = more potent) read?
**A.** The sensor-assay potency score (higher = more potent) was -0.339.

**Q.** TAACACTTCCATCACACCGTCA was tested. Which sensor-assay potency score (higher = more potent) did it give?
**A.** Its sensor-assay potency score (higher = more potent) is -0.288.

**Q.** TTGACTTGAAAAACCAGCTCAT was tested. Which sensor-assay potency score (higher = more potent) did it give?
**A.** Its sensor-assay potency score (higher = more potent) is 0.235.

**Q.** How did the sensor-assay potency score (higher = more potent) turn out when TTTAGCAGTAGCAGACTCGCAG was run?
**A.** Its sensor-assay potency score (higher = more potent) is 0.175.

**Q.** How did the sensor-assay potency score (higher = more potent) turn out when TATACTTCATCTTTTGGCCGAT was run?
**A.** Its sensor-assay potency score (higher = more potent) is -0.0426.

**Q.** TTAACACTTCCATCACACCGTC was tested. Which sensor-assay potency score (higher = more potent) did it give?
**A.** The sensor-assay potency score (higher = more potent) was -0.414.

**Q.** With TTCTGAGTCACTGAATCTCAGG as the sequence, how does the sensor-assay potency score (higher = more potent) read?
**A.** The sensor-assay potency score (higher = more potent) was -1.25.

**Q.** For TTAGCAGTAGCAGACTCGCAGG, which sensor-assay potency score (higher = more potent) is on record?
**A.** Its sensor-assay potency score (higher = more potent) is -0.797.

**Q.** For TTTAACACTTCCATCACACCGT, which sensor-assay potency score (higher = more potent) is on record?
**A.** Its sensor-assay potency score (higher = more potent) is 0.122.

These sequences were tested against STK11 in the same assay as above. Settings: shRNA.

**Q.** TTCGTTGTATAACACATCCACC was tested. Which sensor-assay potency score (higher = more potent) did it give?
**A.** Its sensor-assay potency score (higher = more potent) is -1.02.

**Q.** TTTTTGTGCCGTAACCTCCTCA was tested. Which sensor-assay potency score (higher = more potent) did it give?
**A.** Its sensor-assay potency score (higher = more potent) is 0.218.

**Q.** TCGCAACTTCTTCTTCTTGAGG was tested. Which sensor-assay potency score (higher = more potent) did it give?
**A.** Its sensor-assay potency score (higher = more potent) is -1.45.

**Q.** Which sensor-assay potency score (higher = more potent) does the source give for TCTTCTTGAGGATCTTGACGGC here?
**A.** The sensor-assay potency score (higher = more potent) was -0.46.

**Q.** For TTTCTGCTTCTCTTCGTTGTAT, which sensor-assay potency score (higher = more potent) is on record?
**A.** The sensor-assay potency score (higher = more potent) was 0.0401.

**Q.** How did the sensor-assay potency score (higher = more potent) turn out when ATCAGCTGACAGAAGTACCCGT was run?
**A.** The sensor-assay potency score (higher = more potent) was -0.0103.

**Q.** TCAGCTGACAGAAGTACCCGTG was tested. Which sensor-assay potency score (higher = more potent) did it give?
**A.** Its sensor-assay potency score (higher = more potent) is 0.17.

**Q.** With TACATTTTCTGCTTCTCTTCGT as the sequence, how does the sensor-assay potency score (higher = more potent) read?
**A.** The sensor-assay potency score (higher = more potent) was 0.646.

**Q.** For TTCTTCTTGAGGATCTTGACGG, which sensor-assay potency score (higher = more potent) is on record?
**A.** The sensor-assay potency score (higher = more potent) was -0.484.

**Q.** How did the sensor-assay potency score (higher = more potent) turn out when TTCGCAACTTCTTCTTCTTGAG was run?
**A.** Its sensor-assay potency score (higher = more potent) is -0.46.

**Q.** How did the sensor-assay potency score (higher = more potent) turn out when TATAACACATCCACCAGCTGGA was run?
**A.** Its sensor-assay potency score (higher = more potent) is 0.528.

**Q.** Which sensor-assay potency score (higher = more potent) does the source give for TAACACATCCACCAGCTGGATG here?
**A.** The sensor-assay potency score (higher = more potent) was -1.1.

Each sequence was assayed against STK24 in the same assay as above. Settings: shRNA.

**Q.** TATACAAATCTGTACACCCATC was tested. Which sensor-assay potency score (higher = more potent) did it give?
**A.** Its sensor-assay potency score (higher = more potent) is -1.31.

**Q.** With TAATATAGTAGCGATCTGGGTT as the sequence, how does the sensor-assay potency score (higher = more potent) read?
**A.** Its sensor-assay potency score (higher = more potent) is 0.44.

**Q.** How did the sensor-assay potency score (higher = more potent) turn out when TTTCTCTTAATATAGTAGCGAT was run?
**A.** Its sensor-assay potency score (higher = more potent) is -0.861.

**Q.** TACATATGGACTGTCACACTGA was tested. Which sensor-assay potency score (higher = more potent) did it give?
**A.** Its sensor-assay potency score (higher = more potent) is 0.632.

**Q.** How did the sensor-assay potency score (higher = more potent) turn out when TTCTAATAGATCTAGTGCGGAG was run?
**A.** Its sensor-assay potency score (higher = more potent) is -0.878.

**Q.** With TTTCCTTCCAACGTCGGTGGGT as the sequence, how does the sensor-assay potency score (higher = more potent) read?
**A.** The sensor-assay potency score (higher = more potent) was 0.554.

**Q.** TTGTGCTTCAATAACTCCTTAG was tested. Which sensor-assay potency score (higher = more potent) did it give?
**A.** The sensor-assay potency score (higher = more potent) was -0.488.

**Q.** TTTCATCTTATTTCTGTCCAAG was tested. Which sensor-assay potency score (higher = more potent) did it give?
**A.** The sensor-assay potency score (higher = more potent) was -0.728.

**Q.** With TCTCGGATTGTGAAGATCCAGT as the sequence, how does the sensor-assay potency score (higher = more potent) read?
**A.** The sensor-assay potency score (higher = more potent) was -1.01.

**Q.** For TGGACTGTCACACTGACTCAGC, which sensor-assay potency score (higher = more potent) is on record?
**A.** Its sensor-assay potency score (higher = more potent) is -1.39.

**Q.** How did the sensor-assay potency score (higher = more potent) turn out when TAATTGTAGATAAACACTGAGA was run?
**A.** Its sensor-assay potency score (higher = more potent) is -0.826.
